In PubChem BioAssay (NCATS):
Values without a mark were called inactive. Results filed as inconclusive are left out. Calls of active or inactive are those of the source. Unless noted, calls come from the whole dose curve; as a rule, active = well fitted curve in either direction with a large enough effect (not every such curve was filed as active); inconclusive = small, poorly fitted or top-dose-only effect, or another doubt; inactive = flat fitted curve, though single readings scatter.

Key:
[1] = target: Lysosomal acid glucosylceramidase (Homo sapiens) (UniProt P04062); test: Glucocerebrosidase-p2 (AID 348; in the data active = potency below about 10 µM; note: potency is the fitted concentration of half-maximal effect); conditions: purified GBA, blue fluorogenic substrate, 40 min
Sequence of Lysosomal acid glucosylceramidase (Homo sapiens) (P04062 whole entry, looked up): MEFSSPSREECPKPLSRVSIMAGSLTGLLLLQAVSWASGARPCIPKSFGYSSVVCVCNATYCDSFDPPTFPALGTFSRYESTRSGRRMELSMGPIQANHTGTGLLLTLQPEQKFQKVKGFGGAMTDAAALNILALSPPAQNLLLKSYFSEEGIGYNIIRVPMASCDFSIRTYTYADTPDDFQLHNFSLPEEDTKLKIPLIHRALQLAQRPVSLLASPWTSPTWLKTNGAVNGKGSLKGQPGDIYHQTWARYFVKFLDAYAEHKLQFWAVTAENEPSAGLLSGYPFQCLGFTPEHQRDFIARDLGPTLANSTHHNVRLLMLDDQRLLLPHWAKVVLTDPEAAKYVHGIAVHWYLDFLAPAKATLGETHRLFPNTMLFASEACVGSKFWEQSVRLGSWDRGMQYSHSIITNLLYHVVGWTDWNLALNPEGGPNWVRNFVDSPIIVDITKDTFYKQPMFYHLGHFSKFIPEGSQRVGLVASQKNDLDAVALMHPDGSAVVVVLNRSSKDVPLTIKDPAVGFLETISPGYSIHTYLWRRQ
Procedure, shortened: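 Compounds titrated from 0.6 nM upwards against 0.2 nM enzyme in pH 5.9 citric acid/KH2PO4, taurocholate, tween-20; blue fluorogenic substrate 80 uM, 40 min room temperature, stopped and read Ex 365/Em 440 for AC50.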

[2] = AP1 Signaling Pathway (AID 357); conditions: ME-180 AP-1-bla reporter, EGF-induced, beta-lactamase ratio, 5 h; at 7.69 µM (top of the series) unless noted;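 note: ME-180 reporter cells stimulated with EGF at its EC50 level; % is set by controls: 0 for no effect and ±100 for the full control effect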
Procedure, shortened: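 Beta-lactamase reporter under AP-1 response element, ME-180 background. Stimulus: EC50 EGF. Compound exposure 5 h, 37 °C. Detection: CCF4, 2.5 h RT, 460/530 nm. Values: AC50 from titration.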

[3] = target: Cytochrome P450 1A2 (Homo sapiens) (UniProt P05177); test: p450-cyp1a2 (AID 410; calls by dose curve; note: potency is the fitted concentration of half-maximal effect;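 for activity change, negative = inhibition: -100% = full effect of reference inhibitor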); conditions: recombinant CYP1A2, luciferin-ME demethylation, luminescence; series mostly up to 11.4 µM
Sequence of Cytochrome P450 1A2 (Homo sapiens) (P05177 whole entry, looked up): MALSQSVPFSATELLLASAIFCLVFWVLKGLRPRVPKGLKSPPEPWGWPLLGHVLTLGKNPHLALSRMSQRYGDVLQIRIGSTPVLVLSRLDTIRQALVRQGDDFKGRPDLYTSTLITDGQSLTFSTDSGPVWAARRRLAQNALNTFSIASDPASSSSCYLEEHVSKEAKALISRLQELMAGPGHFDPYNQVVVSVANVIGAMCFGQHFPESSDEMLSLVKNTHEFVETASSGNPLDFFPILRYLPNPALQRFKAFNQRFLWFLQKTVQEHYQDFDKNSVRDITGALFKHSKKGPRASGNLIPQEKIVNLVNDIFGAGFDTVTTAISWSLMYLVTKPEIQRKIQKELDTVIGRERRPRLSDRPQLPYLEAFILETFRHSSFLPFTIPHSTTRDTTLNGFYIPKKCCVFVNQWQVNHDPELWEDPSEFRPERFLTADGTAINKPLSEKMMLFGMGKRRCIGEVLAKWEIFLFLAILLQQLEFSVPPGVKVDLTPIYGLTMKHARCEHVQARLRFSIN
Procedure, shortened: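 20nM CYP1A2 with 100uM Luciferin-ME (at Km) in 100mM KPO4; compound preincubated 10 min, NADPH regeneration added, 60 min at room temperature. Luciferin quantified by luminescence after detection reagent; normalized to 57 uM furafylline.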

[4] = NFAT Signaling Pathway (AID 444); conditions: Jurkat NFAT-bla M1, carbachol, beta-lactamase ratio, 5 h; at 7.69 µM (top of the series) unless noted;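 note: carbachol stimulus at about its EC50 of 1 µM final; % is set by controls: 0 for no effect and ±100 for the full control effect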
Procedure, shortened: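 Read-out: CCF4 FRET ratio (460 nm/530 nm) after 1 h RT dye loading, used for %activity and AC50 from titration series. Cells: Jurkat NFAT-β-lactamase/M1 line, treated with compound plus 1 uM carbachol for 5 h, 37 °C.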

[5] = Stat Signaling Pathway (AID 446); conditions: ME-180 SIE beta-lactamase reporter, IL-6 stimulated, 5 h; at 7.69 µM (top of the series) unless noted;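 note: ME-180 cervical cancer cells given 40 pM IL-6 alongside compound; SIE-controlled beta-lactamase reporter measured as 460/530 nm FRET emission ratio; % is set by controls: 0 for no effect and ±100 for the full control effect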
Procedure, shortened: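 ME-180 SIE-bla cells; overnight plating; cpd + IL-6 40 pM, 5 h, 37 C; LiveBLAzer 2.5 h RT; 460/530 nm emission ratio. Normalized to 300 pM IL-6 and 125 nM JAK inhibitor controls.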

[6] = target: Glucocorticoid receptor (Homo sapiens) (UniProt P04150); test: GR-GFP Redistribution (AID 450;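 active = compounds whose dose series gives a full or clear partial fitted curve of increased nuclear translocation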; note: potency is the fitted concentration of half-maximal effect); conditions: U2OS GR-GFP nuclear translocation, laser cytometry, 2 h
Sequence of Glucocorticoid receptor (Homo sapiens) (P04150 whole entry, looked up, the tested form may be a part): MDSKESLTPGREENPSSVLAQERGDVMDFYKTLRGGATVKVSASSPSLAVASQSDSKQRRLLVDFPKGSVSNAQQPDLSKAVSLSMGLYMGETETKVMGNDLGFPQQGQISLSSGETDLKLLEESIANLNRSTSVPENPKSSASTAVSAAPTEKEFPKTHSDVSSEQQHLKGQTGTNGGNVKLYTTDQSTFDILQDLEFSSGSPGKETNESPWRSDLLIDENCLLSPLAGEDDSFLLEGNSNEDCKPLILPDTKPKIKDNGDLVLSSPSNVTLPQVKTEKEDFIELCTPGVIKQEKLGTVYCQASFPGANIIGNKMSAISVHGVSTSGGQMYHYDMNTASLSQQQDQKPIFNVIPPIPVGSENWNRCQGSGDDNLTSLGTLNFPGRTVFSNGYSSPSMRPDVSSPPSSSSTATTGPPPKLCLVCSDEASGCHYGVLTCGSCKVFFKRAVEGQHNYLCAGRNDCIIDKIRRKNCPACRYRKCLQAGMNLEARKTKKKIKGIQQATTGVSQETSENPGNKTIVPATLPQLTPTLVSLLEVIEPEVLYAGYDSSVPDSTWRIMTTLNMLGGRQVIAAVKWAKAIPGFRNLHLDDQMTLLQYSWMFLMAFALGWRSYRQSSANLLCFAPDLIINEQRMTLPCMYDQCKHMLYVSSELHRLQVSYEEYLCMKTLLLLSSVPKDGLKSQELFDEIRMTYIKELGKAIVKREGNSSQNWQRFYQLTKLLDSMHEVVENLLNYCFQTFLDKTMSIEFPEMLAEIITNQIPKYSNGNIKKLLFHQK

[7] = target: Mitogen-activated protein kinase 10 (Mus musculus) (UniProt Q61831); test: JNK3 AlphaScreen Assay (AID 530); conditions: JNK3 lysate, c-Jun phosphorylation; series mostly up to 11.4 µM;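 note: kinase came from lysate of stimulated human HepG2 cells; signal reports phosphorylation of biotinylated GST-cJun 1-79 at Ser73 with 10 µM ATP; % is set by controls: 0 for no effect and ±100 for the full control effect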
Procedure, shortened: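 Compound titrations were preincubated 15 minutes at room temperature with substrate, antibody and pre-activated JNK3-containing HepG2 lysate. Reactions were started with 10 uM ATP and stopped with EDTA-containing bead buffer for AlphaScreen detection.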

[8] = target: 3',5'-cyclic-AMP phosphodiesterase 4B (Homo sapiens) (UniProt Q07343); test: qHTS Assay for Inhibitors of PDE-IV (AID 607; active = well fitted activation curve with a large enough effect in the main read-out, with a control signal flat, not every such curve was filed as active; note: % of control where 0% means no effect); conditions: HEK293 ACTOne CNG channel cells, membrane potential fluorescence; series mostly up to 22.9 µM
Sequence of 3',5'-cyclic-AMP phosphodiesterase 4B (Homo sapiens) (Q07343 whole entry, looked up): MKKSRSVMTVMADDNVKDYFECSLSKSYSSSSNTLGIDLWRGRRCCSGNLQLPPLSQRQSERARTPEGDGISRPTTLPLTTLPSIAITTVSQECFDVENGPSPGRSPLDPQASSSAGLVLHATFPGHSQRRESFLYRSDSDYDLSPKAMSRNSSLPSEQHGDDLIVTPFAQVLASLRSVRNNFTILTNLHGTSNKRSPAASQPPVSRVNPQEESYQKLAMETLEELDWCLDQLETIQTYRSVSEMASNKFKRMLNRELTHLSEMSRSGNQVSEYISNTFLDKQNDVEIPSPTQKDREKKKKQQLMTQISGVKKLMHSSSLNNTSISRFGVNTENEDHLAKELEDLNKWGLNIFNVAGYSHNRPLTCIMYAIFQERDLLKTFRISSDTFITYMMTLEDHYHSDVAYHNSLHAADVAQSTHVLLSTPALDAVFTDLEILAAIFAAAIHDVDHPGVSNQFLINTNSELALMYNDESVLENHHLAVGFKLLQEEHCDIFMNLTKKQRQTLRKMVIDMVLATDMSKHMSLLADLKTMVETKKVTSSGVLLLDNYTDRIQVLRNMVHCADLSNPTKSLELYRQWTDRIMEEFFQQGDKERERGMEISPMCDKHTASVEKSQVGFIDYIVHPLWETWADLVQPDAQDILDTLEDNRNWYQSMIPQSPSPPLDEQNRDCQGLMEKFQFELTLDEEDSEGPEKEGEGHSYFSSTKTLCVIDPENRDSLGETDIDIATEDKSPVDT
Procedure, shortened: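 ACTOne HEK293 cells carry a modified cAMP-gated CNG channel and express endogenous PDE4; plated 1000 cells/well, compounds up to 22.9 uM final. Membrane-potential dye fluorescence (ex 535/em 590) was read; parental cells received 10 uM forskolin + 100 uM RO 20-1724.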

[9] = target: Cytochrome P450 2C9 (Homo sapiens) (UniProt P11712); test: qHTS Assay for Inhibitors and Substrates of Cytochrome P450 2C9 (AID 883; active = well fitted curve in the direction sought with a large enough effect; an effect the other way counts as inactive or inconclusive; note: potency is the fitted concentration of half-maximal effect; nearly all actives have a fitted effect of over 60% in size); conditions: recombinant CYP2C9, luciferin-H luminescence, 60 min; series mostly up to 11.4 µM
Sequence of Cytochrome P450 2C9 (Homo sapiens) (P11712 whole entry, looked up): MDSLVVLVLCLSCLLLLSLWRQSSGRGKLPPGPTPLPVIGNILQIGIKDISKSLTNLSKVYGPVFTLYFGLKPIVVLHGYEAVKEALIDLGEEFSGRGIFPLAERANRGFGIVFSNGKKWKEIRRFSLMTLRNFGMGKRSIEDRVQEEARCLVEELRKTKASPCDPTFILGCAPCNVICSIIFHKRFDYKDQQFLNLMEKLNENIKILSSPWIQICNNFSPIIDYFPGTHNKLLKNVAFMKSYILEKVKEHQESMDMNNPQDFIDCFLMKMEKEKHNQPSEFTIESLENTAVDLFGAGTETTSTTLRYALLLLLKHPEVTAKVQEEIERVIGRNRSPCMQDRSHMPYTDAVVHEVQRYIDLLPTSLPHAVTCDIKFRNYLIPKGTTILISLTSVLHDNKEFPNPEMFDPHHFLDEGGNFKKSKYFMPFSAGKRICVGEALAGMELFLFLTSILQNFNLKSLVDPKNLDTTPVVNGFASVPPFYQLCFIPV
Procedure, shortened: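 Luminescent read-out of deoxyluciferin hydroxylation, normalized to 57uM sulphaphenazole (AC100). Reaction: 10nM enzyme, 100uM Luciferin-H (equal to KM), 25mM KPO4, 10 min compound preincubation, then 60 min with NADPH regeneration, both at 37C.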

[10] = target: Cytochrome P450 3A4 (Homo sapiens) (UniProt P08684); test: qHTS Assay for Inhibitors and Substrates of Cytochrome P450 3A4 (AID 884; active = well fitted curve in the direction sought with a large enough effect; an effect the other way counts as inactive or inconclusive; note: potency is the fitted concentration of half-maximal effect; nearly all actives have a fitted effect of over 50% in size); conditions: recombinant CYP3A4, Luciferin-PPXE luminescence; series mostly up to 57.1 µM
Sequence of Cytochrome P450 3A4 (Homo sapiens) (P08684 whole entry, looked up): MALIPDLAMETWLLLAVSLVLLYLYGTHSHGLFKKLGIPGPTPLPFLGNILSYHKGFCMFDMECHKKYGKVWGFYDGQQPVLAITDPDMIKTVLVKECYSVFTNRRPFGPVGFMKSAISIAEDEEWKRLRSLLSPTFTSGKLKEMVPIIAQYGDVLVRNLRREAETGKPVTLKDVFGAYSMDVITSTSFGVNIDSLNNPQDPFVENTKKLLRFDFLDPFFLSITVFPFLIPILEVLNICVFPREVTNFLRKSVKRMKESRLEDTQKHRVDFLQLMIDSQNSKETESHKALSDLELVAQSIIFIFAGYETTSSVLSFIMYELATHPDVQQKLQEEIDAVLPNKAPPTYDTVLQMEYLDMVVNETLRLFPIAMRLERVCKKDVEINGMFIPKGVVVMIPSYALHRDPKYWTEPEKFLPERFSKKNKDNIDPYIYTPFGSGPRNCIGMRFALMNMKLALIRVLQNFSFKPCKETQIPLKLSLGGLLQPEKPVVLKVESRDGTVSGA
Procedure, shortened: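 20 nM human CYP3A4 with 25 uM Luciferin-PPXE (at KM) in 200 mM KPO4, preincubated 10 min with compound; NADPH regeneration started a 60 min RT reaction. Luciferin detected by luminescence, normalized to 57 uM ketoconazole as full inhibition.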

[11] = target: Cytochrome P450 3A4 (Homo sapiens) (UniProt P08684); test: qHTS Assay for Activators of Cytochrome P450 3A4 (AID 885; active = well fitted curve in the direction sought with a large enough effect; an effect the other way counts as inactive or inconclusive; note: nearly all actives have a fitted effect of over 65% in size); conditions: recombinant CYP3A4, Luciferin-PPXE luminescence, 60 min; series mostly up to 11.4 µM
Procedure, shortened: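 20nM CYP3A4 + 25uM Luciferin-PPXE (=KM), 200mM KPO4; cpd 10 min RT; NADPH regen, 60 min RT; stop w/ detection buffer, 20 min; luminescence. Normalized to 57 uM ketoconazole.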

[12] = target: Cytochrome P450 2C19 (Homo sapiens) (UniProt P33261); test: qHTS Assay for Inhibitors and Substrates of Cytochrome P450 2C19 (AID 899; active = well fitted curve in the direction sought with a large enough effect; an effect the other way counts as inactive or inconclusive; note: potency is the fitted concentration of half-maximal effect; nearly all actives have a fitted effect of over 60% in size); conditions: recombinant CYP2C19, luciferin-H EGE luminescence; series mostly up to 11.4 µM
Sequence of Cytochrome P450 2C19 (Homo sapiens) (P33261 whole entry, looked up): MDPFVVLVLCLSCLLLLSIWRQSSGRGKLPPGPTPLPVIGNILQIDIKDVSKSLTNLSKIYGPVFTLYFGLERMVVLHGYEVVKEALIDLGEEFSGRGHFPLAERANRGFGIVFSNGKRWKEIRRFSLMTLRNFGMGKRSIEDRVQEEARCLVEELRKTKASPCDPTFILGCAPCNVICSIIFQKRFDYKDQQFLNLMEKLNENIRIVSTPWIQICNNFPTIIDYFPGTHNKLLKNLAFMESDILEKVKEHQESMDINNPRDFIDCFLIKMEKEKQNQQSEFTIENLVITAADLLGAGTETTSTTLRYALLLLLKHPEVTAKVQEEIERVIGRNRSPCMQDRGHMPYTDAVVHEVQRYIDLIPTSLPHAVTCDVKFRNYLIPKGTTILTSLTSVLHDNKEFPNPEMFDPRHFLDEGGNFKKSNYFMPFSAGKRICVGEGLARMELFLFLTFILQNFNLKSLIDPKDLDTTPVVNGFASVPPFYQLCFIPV
Procedure, shortened: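 Luminescence readout of luciferin formed from 10uM Luciferin-H EGE (KM level) by 5 nM CYP2C19 in 50mM KPO4. 60 min NADPH-driven reaction at 37C after 10 min compound preincubation; data scaled to 57uM ketoconazole inhibition.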

[13] = target: Glucocorticoid receptor (Homo sapiens) (UniProt P04150); test: GR-EFC Redistribution (AID 451; calls by dose curve; note: potency is the fitted concentration of half-maximal effect); conditions: CHO-K1 GR-EFC translocation, beta-gal luminescence, 2 h
Procedure, shortened: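 Translocation of GR-ED fusion to nuclear EA restores b-gal, read by luminescence after 1 h room-temperature detection. Engineered CHO-K1 biosensor cells, 1,000/well, exposed 2 h at 37 C to titrations up to 46 uM final.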

[14] = target: Cytochrome P450 2D6 (Homo sapiens) (UniProt P10635); test: qHTS Assay for Inhibitors and Substrates of Cytochrome P450 2D6 (AID 891; active = well fitted curve in the direction sought with a large enough effect; an effect the other way counts as inactive or inconclusive; note: nearly all actives have a fitted effect of over 60% in size; note: potency is the fitted concentration of half-maximal effect); conditions: recombinant CYP2D6, luciferin-ME EGE luminescence; series mostly up to 11.4 µM
Sequence of Cytochrome P450 2D6 (Homo sapiens) (P10635 whole entry, looked up): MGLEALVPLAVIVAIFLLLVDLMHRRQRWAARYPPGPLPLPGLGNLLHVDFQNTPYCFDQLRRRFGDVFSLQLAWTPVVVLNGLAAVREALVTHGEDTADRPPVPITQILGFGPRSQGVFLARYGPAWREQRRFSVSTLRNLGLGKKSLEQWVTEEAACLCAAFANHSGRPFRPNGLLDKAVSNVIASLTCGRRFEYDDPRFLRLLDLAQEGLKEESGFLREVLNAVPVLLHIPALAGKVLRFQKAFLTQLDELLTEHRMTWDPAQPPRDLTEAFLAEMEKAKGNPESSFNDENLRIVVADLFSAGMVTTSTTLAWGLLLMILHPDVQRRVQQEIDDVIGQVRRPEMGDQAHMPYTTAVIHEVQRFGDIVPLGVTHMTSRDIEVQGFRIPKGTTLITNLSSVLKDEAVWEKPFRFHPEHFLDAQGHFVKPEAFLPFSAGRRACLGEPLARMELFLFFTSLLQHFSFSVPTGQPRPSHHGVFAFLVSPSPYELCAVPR
Procedure, shortened: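 Human CYP2D6 (5 nM) with 30 uM Luciferin-ME EGE (at Km) in 100 mM KPO4, compound preincubated 10 min, then NADPH regeneration system for 60 min at room temperature. Luciferin read by luminescence; normalized to 1.43 uM quinidine.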

[15] = qHTS Assay for Identification of Small Molecule Agonists for Hypoxia Response Element Signaling Pathway (AID 914; active = well fitted activation curve with a large enough effect in the signal ratio, with a control signal flat, not every such curve was filed as active; the % refers to the signal ratio; note: % of control where 0% means no effect); conditions: ME-180 (cervical carcinoma) HRE-bla reporter, beta-lactamase ratio, CoCl2, 17 h; activation: hits give high values
Procedure, shortened: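 Compounds in a titration series were added to ME-180 reporter cells alongside an EC50 level of CoCl2. After 17 hours, beta-lactamase activity was read as the 460nm/530nm emission ratio of CCF4, giving AC50 values.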

| SMILES | Potency [1] | activity change, negative = inhibition [2] | Potency [3] | activity change, negative = inhibition [4] | activity, negative = inhibition [5] | Potency [6] | Potency [7] | Potency [8] | Potency [9] | Potency [10] | Potency [11] | Potency [12] | Potency [13] | activity change, negative = inhibition [3] | Potency [14] | activation [15] |
| --- | --- | --- | --- | --- | --- | --- | --- | --- | --- | --- | --- | --- | --- | --- | --- | --- |
| c1cc(CSSCc2ccncc2)ccn1 | > 11.4 µM | -3.12% | 2 µM (active) | 12.2% | -6.55% | > 46 µM | inactive | inactive | 1.58 µM (active) | 2.51 µM (active) | inactive | 1.26 µM (active) |  |  |  |  |
| O=S(=O)(O)c1cc(N=Nc2cccc3ccccc23)c(O)c2ncccc12 | > 11.4 µM | -3.71% | 0.631 µM (active) | 8.38% | 0.477% | > 46 µM |  | inactive |  |  |  |  | > 9.22 µM |  |  |  |
| O=C(CCCc1ccccn1)c1ccccc1 | > 11.4 µM | 4.82% | 5.01 µM (active) | 1.79% | 2.46% | > 46 µM | inactive | inactive |  |  |  |  |  |  |  |  |
| CCN1CCCCC(=N/O)/C(=N/O)CCCC1 | > 11.4 µM | -1.64% | inactive | -10.8% | 2.5% | > 46 µM | inactive | inactive |  |  |  |  |  |  |  |  |
| CC(C)N(CC(=O)O)CC(=O)O | > 11.4 µM | 11.5% | inactive | 4.66% | 10.4% | > 46 µM |  | inactive |  |  |  |  | > 9.22 µM |  |  |  |
| CN(CCO)Cc1ncccc1O | > 11.4 µM | -2.61% |  | 14.9% | 12.9% | > 46 µM |  | inactive |  |  |  |  | > 9.22 µM | -10% [at 2.29 µM] |  |  |
| CCCCn1cnc2c(c(CC#N)nn2-c2ccccc2)c1=N | > 11.4 µM | -12% | 1 µM (active) | -1.01% | -0.662% | > 46 µM | inactive |  |  |  |  |  | > 9.22 µM |  | 0.398 µM (active) | 16.2% |
| CN(C)CCNc1nc2c(c(=O)n(C)c(=O)n2C)n1C | > 11.4 µM | -7.15% | inactive | 4.81% | 9.47% | > 46 µM | inactive |  |  |  |  |  | > 9.22 µM |  | inactive |  |
